a7 integrin act = integrin-mediated muscular dystrophy alleviation activation; alpha7betagal myoblasts, beta-gal FDG fluorescence, 48 h; Potency, µM (doses to about 38.3 µM), inactives show at the top dose activation, most hits filed as activators; 0.064% of 350,000 active; AID 624291;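 note: potency is the fitted concentration of half-maximal effect; 100% = response of the positive control SU9516; nearly all actives have a fitted effect of over 60% in size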
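Alpha7betagal+/- myoblasts (passage 13) were plated 16-24 hr, then exposed to compounds (1:260 dilution of DMSO stock) for 48 hours at 37C. After MPER lysis, β-galactosidase reporter activity was read as FDG fluorescence (ex 480/em 540) after 30 minutes.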
DRD3 agonist = D3 dopamine receptor (human) agonism. P35462. D3R DiscoveRx beta-arrestin cells, luminescence, 90 min. max activation, %. 0.58% of 410,000 active. AID 652048; in the data active = max activation above about 30%; note: 0% is about no effect
Target sequence (P35462 whole entry, looked up): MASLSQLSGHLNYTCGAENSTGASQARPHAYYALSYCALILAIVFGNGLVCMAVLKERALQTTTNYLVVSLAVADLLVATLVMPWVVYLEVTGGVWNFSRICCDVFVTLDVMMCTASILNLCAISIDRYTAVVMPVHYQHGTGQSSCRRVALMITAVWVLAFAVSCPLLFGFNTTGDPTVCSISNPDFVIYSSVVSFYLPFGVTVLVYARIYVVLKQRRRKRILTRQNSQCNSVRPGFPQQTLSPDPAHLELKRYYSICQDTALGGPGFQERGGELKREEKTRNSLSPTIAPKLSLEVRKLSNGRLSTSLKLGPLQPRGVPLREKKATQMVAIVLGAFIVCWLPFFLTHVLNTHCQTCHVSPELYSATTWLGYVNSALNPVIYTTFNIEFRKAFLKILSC
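Cells at 1500/well, incubated overnight, then treated with pinned compounds (dopamine as control) for 90 min at 37 degrees C. DiscoveRx reagent added for 30 - 60 minutes at room temperature; luminescence read.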
D3 antag = D3 dopamine receptor (human) antagonism; P35462; D3R cells, DiscoveRx beta-arrestin luminescence, antagonist mode; hits give low values; max response, negative = inhibition, %; 2.5% of 360,000 active; AID 652054; in the data active = max response below about -50%; inconclusive = no clear call, values can overlap the other calls; note: % is set by controls: 0 for no effect and ±100 for the full control effect
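Cells plated overnight at 1500 cells/well, then exposed to library compounds with dopamine controls for 90 minutes at 37 degrees C. DiscoveRx reagent added for 30–60 minutes at room temperature; luminescence read, quantitative HTS format.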
IL-1B inflam inh = inhibitors of inflammasome signaling (IL-1 beta secretion); activity change, % at 57.5 µM; AID 743279; THP-1 LPS/ATP IL-1B secretion, AlphaLISA, 16 h; hits give low values; 4.7% of 360,000 active; in the data active = activity change below about -50%; inconclusive = mostly about -30% to -49%; note: % is set by controls: 0 for no effect and ±100 for the full control effect
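Secreted IL-1B measured by AlphaLISA bead assay after 16 h compound exposure of THP-1 cells; compounds (final up to 57.5 uM) added 1 h before LPS (250 ng/mL) and ATP (1.25 mM) stimulation; lower signal means less secretion.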
ATXN2 expr inh = reduces ATXN2 reporter expression in HEK-293 cells | HEK-293 ATXN2-luciferase reporter, luminescence, 24 h | Potency, µM (titrated, usually from 57 µM), for inactives: top-dose activity change, negative = inhibition, hits mostly inhibitors | 0.72% of 360,000 active; note: potency is the fitted concentration of half-maximal effect; % is set by controls: 0 for no effect and ±100 for the full control effect; nearly all actives have a fitted effect of over 55% in size
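qHTS (up to 57 uM final) was run with 24 h compound exposure of reporter cells at 37 °C. Each well was multiplexed: SteadyGlo luminescence measured ATXN2-luciferase expression after a fluorogenic Gly-Phe-AFC viability readout (25 uM final).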
S2 tox = reduces viability in counter-screen for ATXN expression inhibitors; S2 cells (HEK-293 line with an ATXN2-luciferase reporter) viability, CellTiter-Fluor protease fluorescence, 24 h; Potency, µM (titrated, usually from 56.7 µM), actives largely listed as cytotoxic; 0.49% of 400,000 active; AID 651635; note: potency is the fitted concentration of half-maximal effect; nearly all actives have a fitted effect of over 40% in size
An asterisk follows results filed as active; i = inactive; u = inconclusive; x = not tested or not shown; [ ] = dose if it differs, or a comment. The list is not random: actives were taken first. Their share in the collection is about 7%. Unless noted, calls come from the whole dose curve; as a rule, active = well fitted curve in the direction sought with a large enough effect; inconclusive = small, poorly fitted or top-dose-only effect, or another doubt; inactive = no such curve, though single readings can be large; an effect the other way counts as inactive or inconclusive.

SMILES | a7 integrin act | DRD3 agonist | D3 antag | IL-1B inflam inh | ATXN2 expr inh | S2 tox
O=C(O)c1cccc(NC(=O)c2cccc(S(=O)(=O)N3CCCCC3)c2)c1 | -12.9% | 7.1 | 6.4 | -1.2 | -8.8% | i
O=C(NCCCCc1ccccc1)Nc1cccc(F)c1 | -14.7% | -3.2 | 9.7 | -98.7* | -28.3% | i
CC(C(=O)N1CCc2ccccc21)N1CCc2ccccc2C1 (stereo not drawn) | -56.0% | -7.3 | -85.7* | 16.3 | -15.1% | i
CCOC(=O)c1nnn(CC(=O)Nc2ccccc2OC)c1C(=O)OCC | 2.4% | -2.4 | -27.2 | -2.9 | -6.1% | i
CCN1CCN(c2cc(SC(C)C)nc(-c3ccc(OC)cc3)n2)CC1 | -44.0% | -23.2 | -64.9* | -81.6* | u | u
C/C=C/c1cc(CN2CCN(c3ccccc3)CC2)c(O)c(OC)c1 | -10.3% | -20.2 | -98.1* | 14.2 | 118.1% | i
CCOc1ccc(NC(=O)c2cccc3c2C(=O)N(Cc2cccnc2)C3)cc1 | -21.8% | 0.5 | 4.3 | -82.2* | 1.1% | i
CCCN(CCC)CCCNC(=S)Nc1ccc2nc(N3CCN(C)CC3)cc(C)c2c1 | -56.2% | -1.8 | -18.8 | u | x | i
C=CC[C@@H](CC(=O)N(CCO)Cc1ccccc1)C(=O)N[C@H](COC(=O)[C@@H](CC=C)Cc1ccc(F)cc1)Cc1ccccc1 | -38.4% | -10.0 | -0.8 | -63.5* | u | x
COC(=O)C1CCN(C(=O)COC(=O)C2CCN(S(=O)(=O)c3ccc4c(c3)OCCO4)CC2)CC1 | 3.6% | 2.0 | 7.0 | 1.6 | 9.3% | i
Cc1ccc(CNC(=O)C2CC(c3ccc(C(F)(F)F)cc3)=NO2)o1 (stereo not drawn) | -10.9% | 3.6 | 54.5 | -2.7 | 1.5% | i
C=CCC[C@@H](Cc1ccc(F)cc1)C(=O)OC[C@H](C)NC(=O)[C@H](CC=C)CC(=O)N(CCO)Cc1ccccc1 | 0.0% | 7.9 | 51.9 | u | u | x
O=C(NNc1c2ccccc2nc2ccccc12)c1ccc(O)cc1O | 13.8% | -6.6 | u | -50.5* | 2.9% | u
Cc1cc(NC(=O)C2Oc3ccccc3OC2C)no1 (stereo not drawn) | 29.1% | 1.2 | -138.0* | 6.8 | 19.8% | i
Cc1ccc(N(CC(O)Cn2c3ccccc3c3ccccc32)S(C)(=O)=O)c(C)c1 (stereo not drawn) | -64.6% | 7.5 | -20.8 | -71.8* | -31.8% | i
CCCn1c(C)cc(C(=O)COC(=O)CN=C2NS(=O)(=O)c3ccccc32)c1C | 16.2% | 2.5 | 6.5 | 4.7 | 0.3% | i
COc1ccc(OC)c(NC(=O)Nc2nc(C(C)N)cs2)c1 (stereo not drawn) | x | 6.7 | -11.6 | -68.9* | -0.9% | i
Cc1ccc(C)c(NC(=O)CCC(=O)OC(C(=O)c2ccccc2)c2ccccc2)c1 (stereo not drawn) | 2.7% | 6.0 | -19.9 | 7.5 | -7.3% | i
COc1cc2c(cc1OC)CN(c1ccc([N+](=O)[O-])cc1C#N)CC2 | 24.4% | -0.9 | -18.2 | u | -13.9% | i
c1ccc2c(c1)nc1n2CCN1CCNC1CCCCC1 | -0.6% | -0.9 | 0.0 | 6.5 | -2.4% | i
CCCCNC1C(CC)C(CCC)C(C#N)(C#N)C1(C#N)C#N (stereo not drawn) | -62.7% | -5.9 | -17.3 | -118.4* | -35.3% | u
O=C(Nc1cc(S(=O)(=O)N2CCOCC2)ccc1Cl)c1cc2ccccc2o1 | 15.2% | 4.1 | 16.0 | -75.3* | 0.6% | i
O=c1n(-c2ccccc2)c(=O)n2n1CCCC2 | 30.3% | 42.4* | u | 0.8 | 0.9% | i
Nc1c(-c2cccc(Cl)c2)cnn1-c1cccc(C(F)(F)F)c1 | -31.9% | -16.9 | 17.3 | -61.4* | 3.0% | u
Cn1cnc([N+](=O)[O-])c1S(=O)(=O)Oc1cccc2ccccc12 | -59.7% | -35.0 | -96.6* | -102.2* | u | 15.8µM*
SMILES | a7 integrin act | DRD3 agonist | D3 antag | IL-1B inflam inh | ATXN2 expr inh | S2 tox
Oc1cccc(/C=N/Nc2cccc3cccnc23)c1 | 3.2% | 0.7 | 1.1 | -74.6* | 164.5%[11.3 µM] | u
CCC(=O)N1CCN(c2ccc(NC(=O)c3ccc(C#N)cc3F)cc2Cl)CC1 | -4.6% | 17.2 | 6.3 | 25.5 | -25.4% | i
O=C(Nc1cccc(NC(=O)c2ccccc2F)c1)c1ccccc1 | -16.0% | -0.4 | -6.5 | -53.6* | -8.4% | i
COc1cc(OC)c(NC(=O)c2cc3ccccc3cc2O)cc1Cl | 22.7% | 29.2 | 35.2 | -78.2* | u | i
CCCCCCCCCCCCCCCCCC[N+](C)(C)CCC[Si](OC)(OC)OC | x | -9.5 | x | x | x | x
O=C(N/N=C(\c1ccccc1)c1cccnc1)c1cccc(F)c1 | -50.7% | -10.5 | -75.1* | -95.5* | u | u
N/C(CCS(=O)(=O)c1ccc(Cl)cc1)=N\OC(=O)c1ccc(Cl)cc1 | 11.4% | 3.4 | -9.7 | u | x | i
CCO[C@H]1OC(C(=O)N2CCN(Cc3ccc4c(c3)OCO4)CC2)=C[C@@H](C2CCCCC2)[C@@H]1CCCO | -6.1% | -33.7 | -22.9 | 4.7 | -38.0% | u
O=C(CCC1CCCN(C(=O)CCN2CCCCC2=O)C1)NCc1ccccc1F (stereo not drawn) | 13.8% | -3.7 | 0.0 | 6.1 | 16.5% | i
COc1ccc(S(=O)(=O)NCCc2ccccc2)cc1OC | 2.4% | -3.4 | 9.2 | -0.4 | -11.6% | i
CC(C)(C)NC(=O)c1oc2ccccc2c1COc1ccccc1 | 4.2% | -2.1 | -4.9 | 11.7 | -14.1% | i
COc1ccc(-c2csc3ncnc(N4CCN(S(=O)(=O)c5cccc(Br)c5)CC4)c23)cc1 | -21.5% | -0.7 | -11.9 | 3.3 | -12.0% | i
Cc1ccc(C)c(OCCC(=O)OCC(=O)Nc2cccc(S(=O)(=O)N3CCCC3)c2)c1 | 7.8% | -19.8 | 0.0 | -3.9 | 7.2% | i
N=c1n(N)c2ccccc2n1CC(=O)c1ccc(Br)cc1 | 0.0% | -9.7 | -23.7 | -93.7* | -15.9% | u
Cc1ccc(-c2cc(-c3ccc(C)cc3O)[nH]n2)cc1 | u | -4.0 | -6.3 | 13.8 | x | i
COc1ccc([N+](=O)[O-])cc1C(=O)NC1CCN(Cc2ccccc2)CC1 | -18.8% | -20.4 | -99.6* | u | -29.2% | i
COc1ccc(C(=O)NC2CC2)cc1OC1CCN(Cc2ccccc2)CC1 | 2.7% | -1.7 | -5.1 | i | -5.5% | i
COc1cc(C(=O)Nc2cccc(-c3nc4cc(C)cc(C)c4o3)c2)cc(OC)c1OC | 4.0% | 51.6* | 41.0 | 0.2 | -0.7% | i
